# FLuc inh – blocks purified firefly luciferase enzyme activity. P08659. Potency, µM (series often up to 115 µM), usual class: inhibitors. purified P. pyralis luciferase, luminescence, biochemical. 76,000 tested, 2.5% active; also: nearly all actives have a fitted effect of over 65% in size
# Target sequence (P08659 whole entry, looked up): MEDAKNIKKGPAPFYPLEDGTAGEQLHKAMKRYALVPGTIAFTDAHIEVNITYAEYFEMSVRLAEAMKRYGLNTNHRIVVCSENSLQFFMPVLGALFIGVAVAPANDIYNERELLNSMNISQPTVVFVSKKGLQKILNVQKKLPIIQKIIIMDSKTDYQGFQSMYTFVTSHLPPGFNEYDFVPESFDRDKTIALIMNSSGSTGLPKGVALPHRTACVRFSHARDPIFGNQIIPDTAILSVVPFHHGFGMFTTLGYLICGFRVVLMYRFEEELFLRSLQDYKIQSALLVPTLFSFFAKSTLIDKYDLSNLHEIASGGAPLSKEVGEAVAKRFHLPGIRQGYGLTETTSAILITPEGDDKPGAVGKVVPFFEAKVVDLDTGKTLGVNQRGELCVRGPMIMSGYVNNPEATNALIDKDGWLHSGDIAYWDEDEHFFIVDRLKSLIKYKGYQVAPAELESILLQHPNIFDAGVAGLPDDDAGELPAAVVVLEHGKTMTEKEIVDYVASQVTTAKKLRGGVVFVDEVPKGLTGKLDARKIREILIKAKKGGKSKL
#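 Luminescence read by CCD imaging after purified firefly luciferase (10nM final) was added to substrate buffer holding 10uM D-luciferin and 10uM ATP, pH 7.5, pre-dosed with compound.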
# NPR1 antag – blocks ANP-stimulated signaling of human Npr1 receptor; P16066; HEK293 hNpr1 GloSensor cGMP, ANP-stimulated luminescence; Potency, µM (series often up to 46.3 µM), for the others: at the top dose activity change, negative = inhibition, actives largely listed as inhibitors; 76,000 tested, 1.6% active; calls by dose curve; also: nearly all actives have a fitted effect of over 60% in size
#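 HEK293 cells stably expressing human Npr1 and cGMP GloSensor pGS-40F, loaded 2 h with 2% GloSensor reagent, given compound 30 min at room temperature. Luminescence read before and 20 min after 0.1 nM hNppA.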
# HEK293 tox – HEK 293 cell cytotoxicity | 94,000 tested, 6.6% active | HEK 293 viability, ATP luminescence (CellTiter-Glo), 48-72 h | Potency, µM (highest dose often 115 µM), inactives show at the top dose activity change, negative = cytotoxicity, hits mostly inhibitors; also: nearly all actives have a fitted effect of over 60% in size
#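 CellTiter-Glo luminescence (cellular ATP) was read after 48 or 72 hr of compound exposure at 37 degree Celsius. Cells were HEK 293 plated at 250 cells/well.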
# GPT2 inh – inhibitors of human GPT2 alanine aminotransferase | 100,000 tested, 0.25% active | Recombinant GPT2, coupled pyruvate oxidase/HRP Amplex Red fluorescence | AID 1671188 | Potency, µM (series often up to 57.7 µM), inactives show top-dose activity change, negative = inhibition, most hits filed as inhibitors; also: nearly all actives have a fitted effect of over 60% in size
#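 Recombinant GPT2 (10ng/uL) with 250uM a-KG and 2mM L-alanine, 30 min at room temperature, in HEPES pH 7.5 buffer. Pyruvate detected by pyruvate oxidase/HRP/Amplex Red fluorescence after 30 min in the dark; AOA (50uM) as positive control.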
# NIH3T3 tox – cytotoxic compounds in NIH 3T3 cells. NIH 3T3 viability, CellTiter-Glo ATP luminescence, 48-72 h. Potency, µM (titrated, usually from 96.7 µM), for the others: top-dose activity change, negative = cytotoxicity, usual class: inhibitors. 94,000 tested, 4.3% active; also: nearly all actives have a fitted effect of over 55% in size
#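 Cells were seeded at 400 per well, treated with pin-transferred compound, and kept 48 or 72 hr at 37 °C before CellTiter-Glo addition and luminescence imaging of cellular ATP.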
# Active calls of the source: *; i = inactive; ? = inconclusive; . = not tested or not shown; [ ] = dose if it differs, or a comment. Hits are enriched below; roughly 10% of the tested compounds scored in any of these assays. Unless noted, calls follow the shape of the dose curve; as a rule, active = well fitted curve in the direction sought with a large enough effect; inconclusive = small, poorly fitted or top-dose-only effect, or another doubt; inactive = no such curve, though single readings can be large; an effect the other way counts as inactive or inconclusive. % is scaled to controls: 0 for no effect and ±100 for the full control effect; potency is read from the fitted curve at half-maximal effect.
SMILES,FLuc inh,NPR1 antag,HEK293 tox,GPT2 inh,NIH3T3 tox
O=C(NCC(=O)N1CCCC1)c1cccc(-c2ccc(C(F)(F)F)cc2)c1,.,.,?,1%,?
COc1cccc(Nc2ccc3c(n2)C(C)(C(=O)NCc2cccs2)CN(C)C3)c1 (centres undefined),i,-5%[70.6 µM],?,-9%[88.5 µM],?
CC(C)c1ccc(C(=O)N2CCC(C3CCNC3)CC2)cc1 (centres undefined),i,0%,-26%,3%,-22%
COc1ccc(CNC(=O)C2CCCN(Cc3cccc(-c4cccs4)c3)C2)cc1 (centres undefined),.,.,?,i,?
CC(C)CNC(=O)N1CC(Oc2ccc(-c3nc(-c4ccccc4)no3)cc2)C1,i,0.5µM*,?,i,-27%
Cc1ccc(C(C)(O)c2nc3ccccc3s2)c(C)c1 (centres undefined),.,.,.,-20%,.
COc1ccccc1C(=O)NC1CCN(c2ccc3nnc(-c4ccccc4)n3n2)CC1,.,.,35µM*,.,?
COCCNC(=O)[C@H]1C[C@H](Oc2ccccc2)CN1Cc1cccnc1,i,2%,i,-16%,i
O=C(NC1CCN(c2nccc(Nc3ccccc3F)n2)CC1)c1ccc(F)cc1,.,.,?,i,35µM*
COc1ccc(CN2CC3(Cc4ccccc4C(=O)N3)C2)cc1,.,.,?,-5%,?
COc1ccc(CC(=O)NC2CCCN(c3cc(-c4ccc(F)cc4)[nH]n3)C2)cc1 (centres undefined),i,-3%,-10%,i,0%
O=C(CC1CCCCN(Cc2ccccc2)C1=O)NCc1ccc(F)cc1F (centres undefined),.,.,?,-6%,?
CCC1(O)CCCN(C(=O)c2coc(COc3ccc4ccc(OC)cc4c3)n2)C1 (centres undefined),?,?,?,i,?
c1ccc(-c2noc(Nc3ccc4c(c3)OCCO4)n2)cc1,22µM*,-29%,40µM*,i,?
O=C(Nc1cnc(-c2ccc(C(F)(F)F)cc2)nc1)C1CCOC1 (centres undefined),18µM*,-20%,?,i,?
COc1ccccc1-c1ccc2ncn(Cc3ccccc3)c(=O)c2n1,i,3%[70.6 µM],?,-9%[88.5 µM],7.9µM*
COc1ccc(-c2ccc3ncc(Nc4ccncc4)n3n2)cc1OC,i,1%[70.6 µM],79µM*,i,35µM*
Cc1cc(C)cc(NC(=O)N2C[C@@H](F)C[C@H]2C(=O)N2CCc3ccccc3C2)c1,.,.,-26%,2%,?
CC(C)(C)c1ccc(-c2cc(C[C@H]3CNCC[C@H]3CC(=O)NCc3ccc(F)cc3)no2)cc1,i,1%,28µM*,i,25µM*
O=C(NCCN1CCOCC1)c1noc(-c2ccccc2F)n1,i,-4%,3%,i,-1%
COc1cccc(-c2cc(C3CCN(C(=O)Nc4cc(Cl)ccc4C)CC3)[nH]n2)c1,?,-23%,45µM*,-2%,?
Cc1ccc(CN2CCCCCCNC(=O)CC2c2ccccc2)s1 (centres undefined),i,-15%,40µM*,i,?
COc1ccc(-c2nnc([C@H]3CCN(S(C)(=O)=O)C3)o2)cc1,i,0%[70.6 µM],i,1%[88.5 µM],-18%[138 µM]
CN(C)c1ccc(CN2CCOC[C@H]2c2ncc(-c3ccc(F)cc3F)[nH]2)cc1,i,-16%[70.6 µM],?,?,?
O=C1c2c(nc(COc3ccc(F)cc3)n2Cc2ccccc2)NCCN1CCOc1ccccc1,i,?,?,0%,?
COCCN1CCNc2nc(COc3ccc(Oc4ccccc4)cc3)n(Cc3ccccc3)c2C1=O,i,-22%,?,-3%,45µM*
O=C(C[C@@H]1CCNC[C@@H]1Cc1cc(CSc2ccccc2)on1)N1CCN(c2ccccc2)CC1,i,-19%,?,-2%,25µM*
CC1=C[C@@H](CN(C)C)[C@H](C(C)C)C[C@H]1Cc1nc2c(C)cccc2[nH]1,i,4%[70.6 µM],100µM*,-3%[88.5 µM],89µM*
O=C(NC1CCN(CCn2nc3n(c2=O)CCCC3)C1)c1ccc(F)cc1 (centres undefined),.,.,-4%,.,-17%
Cc1nc(CN2C(=O)OC3(CCN(C(=O)c4scnc4C)CC3)C2(C)c2ccccc2)cs1 (centres undefined),i,-1%,-14%,i,28µM*
